Experimental data reported in the supplement of paper PMC10849652.
Of roughly 8,800 targets only a part is listed; those with a hit were picked by preference. About 0.5% of all pairs of compound and target were hits.

Tests used:
Assay in all cases: log2 fold change, soluble protein after heating vs DMSO (PISA); higher = thermal stabilisation; K562 lysate, 10 uM; active = over 0.2 and 3.5 SD of the protein, either way, in both replicates (recomputed)
[1] = compound: Cc1cn(-c2cc(NC(=O)c3ccc(C)c(Nc4nccc(-c5cccnc5)n4)c3)cc(C(F)(F)F)c2)cn1 [nilotinib]
Summary of the method: (§1)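 Pellets of K562 cells were dounce-homogenised in PBS pH 7.4 with 1 mM MgCl2, and the crude extract was held at 1 mg/mL protein for a 30 min treatment with 10 μM compound. Aliquots were heated for 3 min over 48°C-58°C and pooled before NP-40 was added to 0.5% at 4°C. The supernatant from 21,000xg for 90 min was quantified by TMTpro 16plex LC-MS/MS with channel sums equalised. Values are reported from duplicates as log-two fold change in thermal stability relative to solvent controls.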

[2] = compound: Cc1nc(Nc2n[nH]c3c2CN(C(=O)N[C@H](CN(C)C)c2ccccc2)C3(C)C)c2sccc2n1
Summary of the method: as §1

[3] = compound: Cc1nc(Nc2ncc(C(=O)Nc3c(C)cccc3Cl)s2)cc(N2CCN(CCO)CC2)n1 [dasatinib]
Summary of the method: as §1

[4] = compound: Cc1ncc(-c2ccnc(Nc3ccc(S(C)(=O)=O)cc3)n2)n1C(C)C
Summary of the method: as §1

[5] = compound: Cn1cc(-c2ccc3c(c2)CCN3C(=O)Cc2cccc(C(F)(F)F)c2)c2c(N)ncnc21
Summary of the method: as §1

[6] = compound: Cn1cc(CNCC2CCN(c3ncc(C(=O)NO)cn3)CC2)c2ccccc21 [quisinostat]
Summary of the method: as §1

[7] = compound: Cn1cncc1[C@@](N)(c1ccc(Cl)cc1)c1ccc2c(c1)c(-c1cccc(Cl)c1)cc(=O)n2C [tipifarnib]
Summary of the method: as §1

[8] = compound: NC(=O)Nc1cc(-c2cccc(F)c2)sc1C(=O)N[C@H]1CCCNC1
Summary of the method: as §1

[9] = compound: NC(=O)c1cnc(N[C@@H]2CCCC[C@@H]2N)nc1Nc1cccc(-n2nccn2)c1
Summary of the method: as §1

[10] = compound: NC1(c2ccc(-c3nc4ccn5c(=O)[nH]nc5c4cc3-c3ccccc3)cc2)CCC1
Summary of the method: as §1

Measured: log2 fold change

THADA (UniProt Q6YHU6)
inactive: [1] 0.009 | [2] 0.012 | [3] -0.048 | [4] 0.008 | [5] 0.027 | [6] -0.115 | [7] -0.011 | [8] 0.053 | [9] 0.007 | [10] 0.002

UBR5 (UniProt O95071)
inactive: [1] 0.006 | [2] 0.027 | [3] -0.028 | [4] -0.019 | [5] 0.019 | [6] -0.059 | [7] -0.02 | [8] 0.005 | [9] 0.013 | [10] -0.009

TPM3 (UniProt P06753)
inactive: [1] 0.014 | [2] -0.033 | [3] 0.023 | [4] 0.028 | [5] -0.012 | [6] 0.046 | [7] 0.033 | [8] -0.042 | [9] -0.02 | [10] 0.034

TRIM23 (UniProt P36406)
Chain of UniProt P36406 (P36406 whole entry, looked up): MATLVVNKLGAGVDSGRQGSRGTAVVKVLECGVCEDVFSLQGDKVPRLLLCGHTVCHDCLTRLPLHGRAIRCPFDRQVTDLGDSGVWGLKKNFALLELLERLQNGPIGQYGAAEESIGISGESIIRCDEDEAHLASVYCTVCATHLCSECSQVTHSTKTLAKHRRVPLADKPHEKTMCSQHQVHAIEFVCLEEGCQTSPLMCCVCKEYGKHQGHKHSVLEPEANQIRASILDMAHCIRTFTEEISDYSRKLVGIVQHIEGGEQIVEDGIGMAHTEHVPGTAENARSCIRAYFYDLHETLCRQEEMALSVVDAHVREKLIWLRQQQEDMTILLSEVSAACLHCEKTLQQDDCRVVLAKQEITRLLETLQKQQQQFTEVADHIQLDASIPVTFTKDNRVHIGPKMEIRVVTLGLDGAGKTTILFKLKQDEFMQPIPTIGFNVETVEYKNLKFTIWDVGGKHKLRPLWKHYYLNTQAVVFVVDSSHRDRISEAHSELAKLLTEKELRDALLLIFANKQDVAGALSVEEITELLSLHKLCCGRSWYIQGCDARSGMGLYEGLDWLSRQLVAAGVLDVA
inactive: [1] 0.107 | [2] -0.004 | [3] -0.005 | [4] -0.046 | [5] 0.136 | [6] -0.044 | [7] 0.023 | [8] 0.005 | [9] 0.072 | [10] 0.037

TMEM263 (UniProt Q8WUH6)
inactive: [1] 0.151 | [2] 0.153 | [3] -0.134 | [4] -0.079 | [5] 0.011 | [6] 0.021 | [8] 0.063 | [9] -0.021 | [10] -0.154
active: [7] -0.512

UBE2L6 (UniProt O14933)
Chain of UniProt O14933 (O14933 whole entry, looked up): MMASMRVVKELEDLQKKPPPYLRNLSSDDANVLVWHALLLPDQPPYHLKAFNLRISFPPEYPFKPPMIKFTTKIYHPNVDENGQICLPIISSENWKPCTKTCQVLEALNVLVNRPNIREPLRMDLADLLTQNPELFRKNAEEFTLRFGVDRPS
inactive: [1] 0.038 | [2] -0.139 | [3] -0.018 | [4] 0.036 | [5] -0.055 | [6] 0.024 | [7] 0.043 | [8] -0.032 | [9] -0.002 | [10] -0.096

TUBGCP2 isoform 4 (UniProt Q9BSJ2)
inactive: [1] -0.016 | [2] 0.012 | [3] -0.058 | [4] 0.012 | [5] 0.064 | [6] -0.091 | [7] -0.001 | [8] 0.037 | [9] 0 | [10] -0.016

TUBGCP5 (UniProt Q96RT8)
Chain of UniProt Q96RT8 (Q96RT8 whole entry, looked up): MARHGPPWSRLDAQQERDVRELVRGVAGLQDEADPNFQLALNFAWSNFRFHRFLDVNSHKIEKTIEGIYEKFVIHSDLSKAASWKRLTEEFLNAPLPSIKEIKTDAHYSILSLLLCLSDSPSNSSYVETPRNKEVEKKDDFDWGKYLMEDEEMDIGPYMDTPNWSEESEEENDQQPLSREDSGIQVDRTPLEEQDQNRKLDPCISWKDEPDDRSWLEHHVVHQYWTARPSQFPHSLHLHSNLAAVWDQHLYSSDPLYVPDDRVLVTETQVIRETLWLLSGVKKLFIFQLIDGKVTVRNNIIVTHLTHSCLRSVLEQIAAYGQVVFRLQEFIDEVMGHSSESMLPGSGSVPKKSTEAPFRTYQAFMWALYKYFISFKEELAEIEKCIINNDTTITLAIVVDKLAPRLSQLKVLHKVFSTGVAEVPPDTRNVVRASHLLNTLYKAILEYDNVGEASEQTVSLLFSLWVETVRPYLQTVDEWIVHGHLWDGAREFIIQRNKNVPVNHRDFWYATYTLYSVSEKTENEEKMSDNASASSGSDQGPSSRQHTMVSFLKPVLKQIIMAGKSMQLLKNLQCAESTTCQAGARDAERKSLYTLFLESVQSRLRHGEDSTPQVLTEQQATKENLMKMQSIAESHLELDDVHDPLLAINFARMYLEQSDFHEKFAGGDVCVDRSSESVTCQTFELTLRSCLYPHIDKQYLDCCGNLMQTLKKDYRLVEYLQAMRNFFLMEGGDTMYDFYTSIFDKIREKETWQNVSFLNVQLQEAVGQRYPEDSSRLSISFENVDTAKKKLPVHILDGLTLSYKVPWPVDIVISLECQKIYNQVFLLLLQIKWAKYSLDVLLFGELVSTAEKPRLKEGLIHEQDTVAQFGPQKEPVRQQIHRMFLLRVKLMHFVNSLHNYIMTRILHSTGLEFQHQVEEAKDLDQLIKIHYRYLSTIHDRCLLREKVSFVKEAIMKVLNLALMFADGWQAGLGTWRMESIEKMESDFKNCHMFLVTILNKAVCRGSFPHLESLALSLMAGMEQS
inactive: [1] 0.024 | [2] 0.04 | [3] 0.119 | [4] 0.048 | [5] -0.094 | [6] 0.203 | [7] 0.012 | [8] 0.077
active: [9] -0.68

UBAP2 (UniProt Q5T6F2)
inactive: [1] -0.093 | [2] 0.008 | [3] -0.042 | [4] 0.021 | [5] -0.023 | [6] -0.008 | [7] -0.073 | [8] 0.019 | [9] 0.016 | [10] 0.029

UBE2D1 (UniProt P51668)
inactive: [2] -0.093 | [3] -0.1 | [4] -0.064 | [5] 0.033 | [6] 0.108 | [7] -0.065 | [8] -0.06 | [9] -0.066 | [10] 0.029
active: [1] 0.259

TRMT12 (UniProt Q53H54)
Chain of UniProt Q53H54 (Q53H54 whole entry, looked up): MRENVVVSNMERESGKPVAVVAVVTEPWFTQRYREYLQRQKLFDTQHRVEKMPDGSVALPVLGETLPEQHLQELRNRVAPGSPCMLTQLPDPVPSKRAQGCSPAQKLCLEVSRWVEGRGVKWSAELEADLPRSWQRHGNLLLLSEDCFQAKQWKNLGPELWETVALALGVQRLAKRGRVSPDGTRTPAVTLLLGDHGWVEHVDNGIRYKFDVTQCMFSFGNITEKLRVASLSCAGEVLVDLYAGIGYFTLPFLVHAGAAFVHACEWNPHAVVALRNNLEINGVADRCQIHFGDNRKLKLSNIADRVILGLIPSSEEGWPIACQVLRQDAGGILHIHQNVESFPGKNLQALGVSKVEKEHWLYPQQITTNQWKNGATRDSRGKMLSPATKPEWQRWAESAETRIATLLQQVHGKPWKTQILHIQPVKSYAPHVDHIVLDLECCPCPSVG
inactive: [1] -0.02 | [2] -0.005 | [3] -0.032 | [4] 0.062 | [5] -0.017 | [6] -0.074 | [7] -0.007 | [8] 0.117 | [9] -0.009 | [10] 0.004

TEDC1 (UniProt Q86SX3)
inactive: [1] 0.015 | [2] -0.016 | [3] 0.087 | [4] -0.038 | [5] 0.05 | [6] 0.161 | [7] -0.049 | [8] -0.074 | [9] 0.104 | [10] -0.022

TUBB1 (UniProt Q9H4B7)
Chain of UniProt Q9H4B7 (Q9H4B7 whole entry, looked up): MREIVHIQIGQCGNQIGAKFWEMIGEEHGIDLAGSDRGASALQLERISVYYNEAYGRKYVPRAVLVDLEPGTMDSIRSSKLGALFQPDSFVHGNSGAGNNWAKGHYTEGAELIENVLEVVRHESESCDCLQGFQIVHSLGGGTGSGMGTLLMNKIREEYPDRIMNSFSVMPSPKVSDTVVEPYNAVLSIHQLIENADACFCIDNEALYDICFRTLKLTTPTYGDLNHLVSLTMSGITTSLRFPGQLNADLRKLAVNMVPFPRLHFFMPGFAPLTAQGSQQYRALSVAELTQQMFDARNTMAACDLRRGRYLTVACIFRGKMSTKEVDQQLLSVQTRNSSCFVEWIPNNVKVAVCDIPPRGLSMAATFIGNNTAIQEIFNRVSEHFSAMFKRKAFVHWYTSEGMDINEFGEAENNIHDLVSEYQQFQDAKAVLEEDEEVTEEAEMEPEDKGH
inactive: [1] 0.095 | [2] -0.013 | [3] -0.043 | [4] -0.004 | [5] 0.002 | [6] 0.079 | [7] 0.03 | [8] 0.009 | [9] -0.006 | [10] -0.019

TCF3 (UniProt P15923)
Chain of UniProt P15923 (P15923 whole entry, looked up): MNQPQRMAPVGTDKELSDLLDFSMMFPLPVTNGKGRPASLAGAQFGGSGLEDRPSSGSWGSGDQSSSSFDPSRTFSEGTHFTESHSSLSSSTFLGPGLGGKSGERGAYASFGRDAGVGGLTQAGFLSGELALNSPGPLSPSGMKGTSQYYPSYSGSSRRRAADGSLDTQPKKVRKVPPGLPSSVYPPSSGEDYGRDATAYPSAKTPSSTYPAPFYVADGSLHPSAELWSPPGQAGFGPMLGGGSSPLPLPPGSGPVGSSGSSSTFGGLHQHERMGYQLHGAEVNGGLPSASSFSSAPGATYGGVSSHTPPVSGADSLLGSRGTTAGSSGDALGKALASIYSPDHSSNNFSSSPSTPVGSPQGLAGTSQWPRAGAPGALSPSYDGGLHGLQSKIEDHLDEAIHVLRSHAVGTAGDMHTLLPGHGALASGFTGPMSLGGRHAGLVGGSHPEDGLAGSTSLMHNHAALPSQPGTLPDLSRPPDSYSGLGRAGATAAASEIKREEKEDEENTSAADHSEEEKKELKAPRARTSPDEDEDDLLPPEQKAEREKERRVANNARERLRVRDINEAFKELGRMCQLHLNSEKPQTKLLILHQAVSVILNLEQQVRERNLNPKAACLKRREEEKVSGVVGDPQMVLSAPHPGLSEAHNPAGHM
inactive: [1] 0.028 | [2] -0.118 | [3] -0.018 | [4] -0.057 | [5] -0.139 | [6] 0.006 | [7] -0.245 | [8] 0.055 | [9] -0.019 | [10] -0.003

UBE2H (UniProt P62256)
Chain of UniProt P62256 (P62256 whole entry, looked up): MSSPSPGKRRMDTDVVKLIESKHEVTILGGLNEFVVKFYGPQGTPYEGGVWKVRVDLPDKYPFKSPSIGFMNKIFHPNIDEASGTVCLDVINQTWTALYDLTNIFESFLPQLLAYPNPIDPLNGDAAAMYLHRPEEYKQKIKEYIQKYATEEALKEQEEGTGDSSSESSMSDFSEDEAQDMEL
inactive: [1] -0.021 | [2] -0.041 | [3] 0.046 | [4] 0.02 | [5] 0.021 | [6] -0.015 | [7] -0.049 | [8] 0.014 | [9] 0.005 | [10] -0.041

TMEM14C (UniProt Q9P0S9)
Chain of UniProt Q9P0S9 (Q9P0S9 whole entry, looked up): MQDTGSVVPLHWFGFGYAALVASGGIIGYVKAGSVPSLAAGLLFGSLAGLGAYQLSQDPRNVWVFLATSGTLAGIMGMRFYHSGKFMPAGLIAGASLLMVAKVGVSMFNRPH
inactive: [1] 0.065 | [2] -0.089 | [3] 0.031 | [4] 0.13 | [5] 0.029 | [6] -0.299 | [7] -0.017 | [8] 0.029 | [9] -0.13 | [10] -0.07

TMEM199 (UniProt Q8N511)
inactive: [1] 0.005 | [2] 0.005 | [3] -0.011 | [4] 0.001 | [5] 0.046 | [6] 0.031 | [7] 0.026 | [8] 0 | [9] 0.005 | [10] 0.068

TRAF2 isoform 2 (UniProt Q12933)
Chain of UniProt Q12933 (Q12933 whole entry, looked up): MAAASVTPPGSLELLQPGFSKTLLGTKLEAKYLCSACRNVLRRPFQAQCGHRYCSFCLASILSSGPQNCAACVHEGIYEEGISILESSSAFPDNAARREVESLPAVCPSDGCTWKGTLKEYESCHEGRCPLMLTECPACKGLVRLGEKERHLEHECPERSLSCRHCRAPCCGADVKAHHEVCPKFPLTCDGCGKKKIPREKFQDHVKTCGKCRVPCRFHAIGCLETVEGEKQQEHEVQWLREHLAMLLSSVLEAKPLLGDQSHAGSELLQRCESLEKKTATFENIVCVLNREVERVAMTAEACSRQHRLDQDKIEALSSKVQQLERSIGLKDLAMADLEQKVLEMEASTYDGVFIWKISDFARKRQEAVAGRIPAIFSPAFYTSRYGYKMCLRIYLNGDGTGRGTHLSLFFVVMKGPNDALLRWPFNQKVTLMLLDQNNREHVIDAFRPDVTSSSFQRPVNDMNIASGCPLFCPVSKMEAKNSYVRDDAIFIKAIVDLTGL
inactive: [1] -0.02 | [2] 0.008 | [3] -0.024 | [4] 0.042 | [5] 0.01 | [6] -0.024 | [7] 0.005 | [8] -0.016 | [9] 0.001 | [10] -0.016

UBA1 (UniProt P22314)
inactive: [1] -0.004 | [2] 0.014 | [3] -0.026 | [4] 0.002 | [5] 0.028 | [6] -0.019 | [7] -0.01 | [8] 0.019 | [9] 0.008 | [10] -0.011

TBCE (UniProt Q15813)
inactive: [1] -0.001 | [2] -0.008 | [3] -0.012 | [4] -0.01 | [5] 0.049 | [6] -0.025 | [7] -0.005 | [8] 0.033 | [9] 0.015 | [10] -0.041

TOR3A (UniProt Q9H497)
inactive: [1] 0.042 | [2] -0.037 | [3] 0.022 | [4] -0.043 | [5] 0.012 | [6] 0.019 | [7] -0.061 | [8] 0.054 | [9] 0.041 | [10] -0.064

TTF2 (UniProt Q9UNY4)
inactive: [1] -0.008 | [2] -0.062 | [3] -0.012 | [4] -0.023 | [5] 0.018 | [6] -0.042 | [7] 0.004 | [8] 0.02 | [9] 0.019 | [10] -0.067

UBP1 (UniProt Q9NZI7)
inactive: [1] -0.019 | [2] -0.039 | [3] 0.008 | [4] 0.05 | [5] 0.002 | [6] -0.125 | [7] -0.084 | [8] 0.01 | [9] 0.008 | [10] -0.058

TROAP (UniProt Q12815)
inactive: [1] -0.041 | [2] 0.023 | [3] -0.071 | [4] 0.037 | [5] 0.043 | [6] -0.096 | [7] -0.005 | [8] 0.007 | [9] 0.031 | [10] -0.018

TTC12 isoform 2 (UniProt Q9H892)
Chain of UniProt Q9H892 (Q9H892 whole entry, looked up): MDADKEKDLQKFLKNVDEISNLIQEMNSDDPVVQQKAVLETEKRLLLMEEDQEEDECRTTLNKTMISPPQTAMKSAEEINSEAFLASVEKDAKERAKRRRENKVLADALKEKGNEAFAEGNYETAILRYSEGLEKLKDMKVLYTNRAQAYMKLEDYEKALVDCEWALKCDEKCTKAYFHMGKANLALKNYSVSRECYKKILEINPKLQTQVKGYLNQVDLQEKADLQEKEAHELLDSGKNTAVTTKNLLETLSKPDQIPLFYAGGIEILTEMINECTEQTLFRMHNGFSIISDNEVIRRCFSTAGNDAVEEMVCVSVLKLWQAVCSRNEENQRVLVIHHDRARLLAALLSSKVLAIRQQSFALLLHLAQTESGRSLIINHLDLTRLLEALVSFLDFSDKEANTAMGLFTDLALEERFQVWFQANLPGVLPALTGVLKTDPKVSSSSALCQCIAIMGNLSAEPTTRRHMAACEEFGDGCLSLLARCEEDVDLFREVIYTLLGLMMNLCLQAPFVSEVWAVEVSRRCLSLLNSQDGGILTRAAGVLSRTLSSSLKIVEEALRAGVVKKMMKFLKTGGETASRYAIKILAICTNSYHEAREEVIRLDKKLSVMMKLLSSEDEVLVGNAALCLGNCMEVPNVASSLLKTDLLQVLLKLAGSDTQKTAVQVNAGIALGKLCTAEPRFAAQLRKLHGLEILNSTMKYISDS
inactive: [1] -0.128 | [2] -0.073 | [3] -0.143 | [4] 0.018 | [5] 0.004 | [6] 0.033 | [7] 0.075 | [8] 0.007 | [9] -0.041 | [10] -0.073

UFM1 (UniProt P61960)
Chain of UniProt P61960 (P61960 whole entry, looked up): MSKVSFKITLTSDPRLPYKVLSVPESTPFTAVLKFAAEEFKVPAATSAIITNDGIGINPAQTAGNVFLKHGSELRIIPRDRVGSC
inactive: [1] 0.042 | [2] 0 | [3] -0.037 | [4] 0.107 | [5] -0.032 | [6] 0.321 | [7] 0.088 | [8] -0.116 | [9] -0.063 | [10] 0.043

TUBA4A (UniProt P68366)
inactive: [1] 0.036 | [2] -0.024 | [3] -0.09 | [4] -0.009 | [5] 0.02 | [6] -0.024 | [7] -0.012 | [8] 0.034 | [9] 0.022 | [10] -0.003

UBL4A (UniProt P11441)
inactive: [1] -0.005 | [2] -0.013 | [3] 0.052 | [4] -0.037 | [5] 0.036 | [6] 0.157 | [7] -0.024 | [8] 0.02 | [9] 0.007 | [10] 0.016

TGOLN2 isoform 7 (UniProt O43493)
inactive: [1] -0.059 | [2] -0.004 | [3] 0.023 | [4] 0.021 | [5] 0.033 | [6] -0.029 | [7] -0.087 | [8] 0.014 | [9] 0.019 | [10] 0.008

TK1 (UniProt P04183)
inactive: [1] -0.009 | [2] 0.002 | [3] 0.004 | [4] 0.003 | [5] -0.009 | [6] -0.03 | [7] 0.015 | [8] -0.005 | [9] -0.043 | [10] -0.003
